# Bioassay records (PubChem)
# The list is not random: actives were taken first. Their share in the collection is about 1.5%.
# SARS 3CLpro inh: SARS-CoV 3CLpro protease inhibition. P0C6X7. recombinant SARS-CoV 3CLpro, quenched FRET peptide cleavage. inhibition, % at 6 µM. 0.14% of 290,000 active. AID 1706; in the data active = inhibition above about 12%
# VHR inh abs: blocks human VHR1 dual specificity phosphatase | P51452 | recombinant VHR phosphatase, pNPP absorbance | inhibition, % at 13.3 µM | 0.52% of 290,000 active; in the data active = inhibition above about 50%
# Target sequence (P51452 whole entry, looked up): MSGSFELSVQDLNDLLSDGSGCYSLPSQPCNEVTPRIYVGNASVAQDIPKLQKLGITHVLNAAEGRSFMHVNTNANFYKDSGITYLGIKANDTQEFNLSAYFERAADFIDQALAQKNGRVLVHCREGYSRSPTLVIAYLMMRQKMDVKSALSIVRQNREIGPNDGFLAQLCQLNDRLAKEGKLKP
# CCHFV vOTU inh: blocks the CCHF virus ovarian tumor domain protease. 0.55% of 370,000 active. CCHFV vOTU protease, Pep-AMC fluorescence. inhibition, % at 11.5 µM; in the data active = inhibition above about 30%
# RecA intein inh: Mtb RecA intein splicing inhibition | 0.75% of 290,000 active | inhibition, % (no concentration beside the values) | P9WHJ3 | cell-free RecA intein splicing, fluorescence; in the data active = inhibition above about 30%
# A number is an active result; – = inactive; · = not tested or not shown.
SMILES,SARS 3CLpro inh,VHR inh abs,CCHFV vOTU inh,RecA intein inh
Fc1ccc(NC(=S)N/N=C/c2ccc(F)c(F)c2)c(F)c1,–,52,–,–
O=C(CN1CCC(n2nnc3cc(F)ccc32)CC1)NC1CC1,–,–,–,–
CCOC(=O)CNC(=O)CNC(=O)c1ccc(OCC(C)C)cc1,–,53,–,–
Cc1cccc(Nc2ccc(C(=O)O)cc2[N+](=O)[O-])c1C,–,53,–,–
CC(C)Oc1ccccc1OC1(C)CCN(Cc2ccc(OC(F)(F)F)cc2)C1 (stereo not given),·,·,–,·
O=c1[nH]c2cc(Br)c(Br)nc2[nH]1,·,·,–,·
Cc1ccc(NC(=S)NC(NC(=O)c2ccccc2C)C(Cl)(Cl)Cl)c(C)c1 (stereo not given),13,–,–,–
O=C(NCC(c1cccs1)N1CCOCC1)c1ccccc1NS(=O)(=O)c1cccc([N+](=O)[O-])c1 (stereo not given),–,56,–,–
CC(C(=O)OCC(=O)c1ccccc1)N1C(=O)C2C3CCC(C3)C2C1=O (stereo not given),–,54,–,–
CCC(CC)NC(=O)CCc1nc2ccccc2c(=O)[nH]1,–,51,–,–
COc1cccc(CNC(=O)C2CCC(CNS(=O)(=O)c3cccc4cccnc34)CC2)c1 (stereo not given),–,55.5,–,–
O=S(=O)(Nc1cccc2ccccc12)c1ccccc1F,–,–,–,–
C=CCOc1nc2c(c(=O)n(C)c(=O)n2C)n1Cc1ccc(Cl)cc1,–,55,–,–
Cc1c(NC(=O)C(C)OC(=O)c2sc3ccccc3c2Cl)c(=O)n(-c2ccccc2)n1C (stereo not given),–,–,–,–
NC(=S)n1[nH]c(-c2ccc([N+](=O)[O-])cc2)c(N=Nc2ccccc2[N+](=O)[O-])c1=O,–,–,–,·
COc1ccc(OC)c(/C=N/n2c(C)nc3ccccc3c2=O)c1,·,·,–,–
CCc1c(C)sc(NC(=O)Cn2nc(C)c([N+](=O)[O-])c2C)c1C(N)=O,–,53,–,·
COC(=O)c1ccc(Nc2c([N+](=O)[O-])c(=O)oc3ccccc23)cc1,–,–,–,·
Cc1cccc(/C=C(\c2nc3ccccc3[nH]2)S(=O)(=O)c2ccccc2)c1,–,–,–,–
COc1cc(C)c(N(C(C)=O)c2ccccc2)c(C)c1,–,–,–,–
O=C(NC1CCCc2c1cnn2-c1ccc(F)cc1F)c1cnccn1 (stereo not given),–,–,–,–
CCC(C(=O)Nc1ccc2[nH]ncc2c1)c1ccccc1 (stereo not given),–,57,–,–
CC(C)(C)OC(=O)C[C@@H]1C/C=C\C[C@H](CC(=O)N(CCO)Cc2ccccc2)C(=O)N[C@@H](Cc2c[nH]c3ccccc23)COC1=O,·,·,–,·
CC(C)Sc1nc2[nH]ncc2c(=O)[nH]1,–,–,–,–
O=[N+]([O-])c1ccc(Sc2nnnn2-c2ccccc2)nc1,–,–,–,57.9
SMILES,SARS 3CLpro inh,VHR inh abs,CCHFV vOTU inh,RecA intein inh
CCCCCCNC(=O)O[C@H]1Cn2c(=O)ccc(=O)n2[C@@H]2CN(S(=O)(=O)c3ccc(C)cc3)C[C@]12O,·,·,–,·
COC(=O)[C@]12C[C@H](CC(=O)N3CCN(C(=O)C4CC4)CC3)C(=O)N(CCC3=CCCCC3)C1=C[C@H](COCc1ccccc1)O[C@@H]2C,·,·,–,·
CC(=O)c1cc(CN2CCC(n3nccc3NC(=O)c3ccccc3C)CC2)cs1,–,59,–,–
CN(C1=C(N2CCOCC2)C(=O)c2ccccc2C1=O)c1ccccc1,–,–,–,–
CC(=O)N1CCN(Cc2nc3cc(NC(=O)c4ccc(F)cc4)ccc3n2C)CC1,–,57,–,–
CCC1(C)NC(C(=O)O)Cc2c1[nH]c1ccccc21 (stereo not given),–,60,–,–
Cc1ccc(C(=O)N2CCC[C@@H]2C(=O)N2CCC[C@H]2C(=O)NCc2ccccc2)cc1C,·,·,–,·
CCn1ccnc1CN(C)Cc1nc(Cc2cccc(C(F)(F)F)c2)no1,–,–,–,–
O=C1NC2=C(CCc3ccccc32)C(c2ccccc2)N1 (stereo not given),–,–,–,47
Cc1cc(C)c(S(=O)(=O)ON2C(=O)c3ccccc3C2=O)cc1C,–,–,–,60
COc1ccc(-n2c(=O)c3ccccc3c3ccccc3c2=O)cc1,–,–,–,31
CCn1c(=O)cc(SCC(=O)NCc2ccccn2)c2ccccc21,–,54.7,–,–
C/C(CC(=O)Nc1ccc(Cl)cc1)=N\NC(=O)C(=O)N1CCCCC1,–,–,–,78
CCOC(=O)CC[C@H]1CC[C@]2(CCCN(C(=O)c3ccno3)C2)O1,·,·,–,·
Cc1ccc(CN2CC(C(=O)N3CCN(c4ccccc4O)CC3)CC2=O)cc1 (stereo not given),·,·,–,–
COc1ccc(CN2CCC(n3nccc3NC(=O)c3ccc4c(c3)OCO4)CC2)cc1C,–,52,–,–
Cc1noc(/C=C/c2ccco2)c1S(=O)(=O)N1CCC(C(=O)NC(C)c2ccccc2)CC1 (stereo not given),–,50,–,–
COC1CCN(Cc2c(C(=O)N3CCN(C4CCCCC4)CC3)nc3ccccn23)CC1,–,–,·,–
CCn1c(=N)c(S(=O)(=O)c2ccccc2)cc2c(=O)n3ccccc3nc21,–,–,–,–
O=C(OCC(=O)N1CCCC1)c1cnc(Cl)c(Cl)c1,·,·,–,·
CCc1ccccc1NC(=O)C1CCCN(c2ncccn2)C1 (stereo not given),–,50.4,–,–
NS(=O)(=O)c1ccc(CNC(=O)c2cccnc2Cl)cc1,–,–,–,–
O=C(N=Nc1c(O)[nH]c2ccc([N+](=O)[O-])cc12)c1ccccc1Cl,–,57,–,–
O=C(NCC(c1cccs1)N1CCOCC1)c1ccccc1NS(=O)(=O)c1ccc(Cl)c([N+](=O)[O-])c1 (stereo not given),–,–,–,–
COc1ccc(CN2CCC(Oc3ccc(C(=O)NCc4ccccn4)cc3)CC2)c(F)c1,–,57,–,–
SMILES,SARS 3CLpro inh,VHR inh abs,CCHFV vOTU inh,RecA intein inh
Cc1cccc(-n2nnc(C(=O)NC3CCCc4ccccc43)c2N)c1 (stereo not given),–,52,–,–
COc1ccc(Br)cc1/C=N/n1c(C)nc2ccccc2c1=O,–,58,–,–
CCOC(=O)[C@@]12CCCC=C1N(CCc1ccc(Cl)cc1)C(=O)[C@H]2CC(=O)N1CCCC1,·,·,–,·
Cc1cc(NC(=O)CSc2ccccn2)cc(NC(=O)CSc2ccccn2)c1,–,54,–,–
CCOc1ccc(CCNC(=O)Cn2ccc3cc(S(=O)(=O)N4CCCC4)ccc32)cc1,–,53,–,–
Cc1cc2c(c(=O)o1)[C@@]1(C(=O)Nc3ccccc31)C1=C(CCCC1=O)O2,·,·,–,·
C=CCCN1[C@@H](Cc2ccccc2)COc2ccccc2S1(=O)=O,·,·,–,·
CC(=O)Nc1ccc(S(=O)(=O)NCC2CCC(C(=O)NC3CCCCCC3)CC2)cc1 (stereo not given),–,–,–,–
CCN1C(=O)[C@H]2[C@H]3[C@H](O)[C@H](O)C/C(=N\OC[C@@H](C)[C@H](OCc4ccccc4)C(C)C)[C@@H]3CC[C@H]2C1=O,–,–,·,–
COc1ccc(-c2cc(CNC(=O)CCl)on2)cc1,–,–,–,37
COc1ccc(-n2c(Cn3c(=O)sc4ccccc43)nnc2SCC(=O)N2CCCC2)cc1,–,50.3,–,·
